Laboratory results reported in the supplement of paper PMC6555819.

Legend:
Assay in all cases: PBM binding z-score (relative to random genomic background probes); higher = stronger binding; sequences stand for … in GC…GCGATTGACAGCGTAGAATGAAGG
[1] = test system: RARb homodimer (NR concentration 270 nM)
Method in brief: (§1)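 Ligand-free nuclear receptor dimers were applied to custom Agilent 4×180K protein-binding microarrays whose double-stranded probes carried direct-repeat seeds, single-nucleotide variants, half-site ablations and random human genomic background sequences in 34-nt variable regions. Incubation lasted 1 h. Binding z-scores were computed against the random background probes from regression-normalized fluorescence.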

[2] = test system: RARg:RXRa (NR concentration 270 nM, RXRa partner concentration 90 nM)
Method in brief: as §1

[3] = test system: RARg homodimer (NR concentration 270 nM)
Method in brief: as §1

[4] = test system: RXRa DBDmut IVT, anti-RXR (DBD mutation: RXRa K156A/R161A, NR concentration 90 nM)
Method in brief: as §1

[5] = test system: RXRa homodimer (NR concentration 180 nM)
Method in brief: as §1

[6] = test system: THRa:RXRa (NR concentration 90 nM, RXRa partner concentration 90 nM)
Method in brief: as §1

[7] = test system: THRa homodimer (NR concentration 90 nM)
Method in brief: as §1

[8] = test system: VDR homodimer (NR concentration 270 nM)
Method in brief: as §1

Sequence | PBM binding z-score [1] | PBM binding z-score [2] | PBM binding z-score [3] | PBM binding z-score [4] | PBM binding z-score [5] | PBM binding z-score [6] | PBM binding z-score [7] | PBM binding z-score [8]
GCTCGGAGGACAAGGTCAGAGGTTTGTCCGTAGA | 3.27 | 3.12 | 3.27 | 0.666 | 2.53 | 3.07 | 1.42 | 1.2
CCTACTGGGCTAAGGTCATTGATCAGTCAAAGCA | 3.59 | 4.14 | 3.51 | 1.83 | 4.07 | 3.95 | 4.04 | 2.94
TCTTGTAGATCAACAGGAGGTTAACAAAGATCGA | 0.875 | 1.22 | 0.542 | 0.267 | 1.3 | 1.22 | 0.0101 | -0.33
GGAACGAGGGCATTCCAGTTGATAGCATGGCGAT | 0.706 | 1.1 | 1.38 | 3.25 | 0.797 | 3.1 | -0.0583 | 2.61
CCTGTTAGGTCAATGGTCAGCTAAAGCAGCTCGC | 3.5 | 4.07 | 4.93 | 2.35 | 2.63 | 3.16 | 2.18 | 0.926
ATCTCTTGGTAAAGTTCAGTGAAAGATCGATAGA | 2.41 | 2.08 | 2.53 | 2.06 | 1.04 | 0.889 | 0.154 | 2.21
ACTAGCAGGCCAAGTTTGGGTCAGTCAAACAAAG | 1.85 | 1.65 | 0.925 | -0.416 | 0.0586 | 1.62 | 0.427 | -0.265
CCTAGTTGGGCAAGGTCACACACGCTATAGGTAC | 3.9 | 4.2 | 3.87 | 1.51 | 4.41 | 3.79 | 3.23 | 2.77
TGAAGGAGGTTAAAGATCAGGGAACGTGGCGTCG | 1.01 | 1.89 | 0.932 | -0.223 | 3.25 | 1.26 | 0.214 | 0.438
CCTACTGGGCCATCAGGTCATTAATATCAACGTT | 2.55 | 1.64 | 1.8 | 0.551 | 0.85 | 2.99 | 2.9 | 1.56
CCTCGGAGGACAACAGGAGGTCAGATCTGCCAGA | 3.64 | 3.34 | 3.12 | 0.415 | 1.59 | 2.81 | 1.03 | 1.28
AATACAGCGTCATCGTAGGCCAGAGTACGCACAG | -0.094 | -0.121 | 0.174 | -0.495 | -0.0638 | 0.55 | -0.659 | -0.00282
CCTAGCAGGCTAATCTGGGTCACTCAAGGCTTGA | 1.8 | 0.393 | 0.769 | 0.246 | 0.687 | 3.19 | 0.623 | 0.114
CCGACTGGCGCAGAAAGGTTACCATACCATCCGG | 1.78 | 0.821 | 0.575 | -0.469 | 1.66 | 1.05 | -0.286 | -0.331
CCAGACAGGTGAGAAGGTAACTTAGCCTCGATTA | 0.632 | 0.486 | 0.577 | -0.104 | 0.246 | 0.524 | 0.316 | 0.118
GCTAGTTGGTCAGTAAAAGGTCATACACCGGTCG | 4.93 | 4.81 | 3.6 | 0.515 | 4.8 | 3.39 | 1.35 | 2.09
TCTCGGGGGACACGAAAGGTCAGAGCTCGACATC | 4.59 | 6.13 | 6.61 | 2.14 | 4.9 | 4.19 | 2.07 | 1.57

Sequence | PBM binding z-score [1] | PBM binding z-score [2] | PBM binding z-score [3] | PBM binding z-score [4] | PBM binding z-score [5] | PBM binding z-score [6] | PBM binding z-score [7] | PBM binding z-score [8]
GCTTACGGGTCAAAGGTTATAGAATGAATAGAAT | 3.44 | 6.87 | 5.16 | 2.45 | 9.56 | 3.89 | 0.468 | 1.96
CGTCAAAGTTCAACTAAGGCAACGTAAAGCACGC | 4.17 | 5.79 | 6.64 | 4.64 | 5.05 | 4.74 | 0.241 | 3.68
AGTCAAAGTTCAGGACGAGGTAACGAAAAGCACG | 2.94 | 4.74 | 4.62 | 2.71 | 3.34 | 3.75 | 1.77 | 2.11
ATATGTATGTTAAGGGTCATTCAGGTTGGTTCGC | 3.82 | 3.82 | 2.66 | 2.29 | 4.3 | 3.36 | 1.54 | 3.48
CAAACTAGGTCACGAAAGGTCAAAGGCGAATGAC | 5.95 | 8.09 | 8.64 | 1.99 | 8.7 | 5.15 | 2.55 | 3.38
TCTAGCAGGCCAGAGGGCCACTCAAGAGGTACGG | -0.0244 | -0.057 | -0.117 | -0.104 | 0.144 | -0.545 | -1.1 | -0.232
CGAAATAGGTCATCCAGGACAGTGAATACATTGA | 3.71 | 5.08 | 4.84 | 2.26 | 4.96 | 3.96 | 1.19 | 1.92
ATATGTAGGTCACATCCGGGTCATTCAGGCTATG | 4.84 | 6.67 | 5.7 | 2.15 | 5.28 | 4.65 | 2.94 | 3.78
ACTATTAGTTGAGACGAGGACAACCGATAGGTTG | 0.638 | 0.27 | 0.902 | 0.0973 | 0.226 | 3.9 | 2.56 | 0.657
TCTATTTGGTCAAAGGTCACACACTCGAAATGCG | 5.34 | 7.07 | 6.16 | 2.49 | 7.9 | 4.24 | 2.77 | 2.96
CCTAGTTGGTCAGGAGGTCACAGACCGGATATGA | 4.29 | 5.27 | 4.13 | 0.184 | 5.2 | 3.57 | 2.15 | 2.05
TAATATAGGTAAAGGTGAAAGTCGAACGATATGA | 1.71 | 1.62 | 1.66 | -0.417 | 2.32 | 1.45 | 0.232 | 0.489
TCATATACGTAATACAGGTGAAAGTCGGCATCTA | 0.8 | 0.758 | 0.567 | 1.76 | 1.3 | 0.75 | 0.27 | 0.145
ATACCAAGGTGATCGTGAGGTCGTTGCTACTAAC | 1.88 | 2.03 | 0.891 | 0.967 | 1.56 | 3.25 | 2.43 | 3.33
CGAACTAGGTCATCCAGGACTGTGAATACATTGA | 2.93 | 4.02 | 4.47 | 2.26 | 2.62 | 2.95 | 1.17 | 1.39
CCTATTAGTTGACCATAAGGACAACCGAAGCTCG | 1.71 | 1.36 | 1.28 | 0.69 | 0.852 | 3.42 | 3.91 | 1.1
CGTCCAAGGTCAATGCTAGTTCAGTGAAAGCATT | 4.24 | 6.18 | 6.17 | 3.83 | 4.84 | 3.91 | 2.17 | 3.28
